Screens from PubChem BioAssay.
AHR activator – AHR activators, primary screen, cell-based, luminescence, luciferase reporter, human. activation, % at 5 µM. 320,000 compounds, 2.5% hits. AHR-responsive luciferase reporter cells. AID 2796, 2010; in the data active means activation above about 47%
HSP90 inh – HSP90 inhibitors, primary screen, cell lysate, luminescence; 290,000 compounds, 0.91% hits; AID 1789, 2009; Rabbit reticulocyte lysate, luciferase refolding luminescence, 3 h; inhibition, % at 5.6 µM; Heat shock protein HSP 90 (rabbit reticulocyte lysate; luciferase refolding);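 active means inhibition above the screen-wide mean plus 3 SD, computed separately per campaign, cut at about 16% in these data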;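 further: inhibitors lower the luminescence because luciferase stays unfolded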
HSF-1 act – HSF-1 activators, primary screen, NIH3T3-HGL cells, MG132 stress, luminescence, single point. NIH3T3-HGL HSF-1 luciferase reporter, 8 h; 100% = twice DMSO control signal. 300,000 compounds, 1.7% hits. activation, % at 9 µM;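 active means mean replicate activation of at least 50% with a set share of replicates each reaching 50%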
DAX1 inh – DAX1 (NR0B1) inhibitors, primary screen, cell-based, HEK293, Gal4-DAX1, luciferase luminescence | HEK293 Gal4-DAX1 luciferase reporter | 340,000 compounds, 0.99% hits | Nuclear receptor subfamily 0 group B member 1 (Homo sapiens), P51843 | inhibition, % at 6.75 µM;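 active means inhibition above the mean over all tested compounds plus 3 SD, cut at about 4.2% in these data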;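 further: inhibition shows as a rise in luminescence from relieved DAX1 repression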
Target sequence (P51843 207-470 limits assumed): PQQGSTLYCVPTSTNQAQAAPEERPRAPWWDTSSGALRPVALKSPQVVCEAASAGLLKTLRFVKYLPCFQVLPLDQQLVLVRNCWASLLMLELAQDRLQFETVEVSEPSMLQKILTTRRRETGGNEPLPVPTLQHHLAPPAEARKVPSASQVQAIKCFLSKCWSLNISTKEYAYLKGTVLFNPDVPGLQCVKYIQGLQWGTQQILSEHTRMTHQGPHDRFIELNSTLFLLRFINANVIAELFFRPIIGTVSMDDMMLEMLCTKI
FXN GAA850 act – FXN promoter activators, primary screen, cell-based, luciferase luminescence, HEK293 lucGAA850; HEK293 lucGAA850 FXN promoter luciferase reporter, 24 h; percent of 10 µM SAHA response; activation, % at 6 µM; 360,000 compounds, 0.56% hits;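 active means activation above the average of all compounds screened plus 3 SD, cutoff fixed separately per campaign, cut at about 7.5% in these data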
HSF1 inhib – HSF1 inhibitors in luciferase reporter cells, primary screen, cell-based, NIH3T3, luminescence; NIH3T3-HGL HSE-luciferase, MG132-induced, luminescence 8 h; active compounds read low; activity change, negative = inhibition, % at 7.5 µM (by protocol); 300,000 compounds, 0.77% hits;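 active means more than half of replicate wells show activity change below -50%, luminescence cut by over half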;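 further: luciferase reports HSF-1 transcriptional activity via heat shock element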
A number is an active result; i = inactive; nt = no result shown; ! = not confirmed by another sample. The list is not random: actives were taken first. Their share in the collection is about 5.9%.

SMILES	AHR activator	HSP90 inh	HSF-1 act	DAX1 inh	FXN GAA850 act	HSF1 inhib
O=C(NNC(=O)c1cc2ccccc2cc1O)c1cccs1	i	i	i	i	i	i
COCCNC(=O)c1ccc2ccccc2n1	i	i	i	i	i	i
Nn1c(Nc2ccccc2)nc2ccccc21	i	i	i	4.4	i	i
CN1C(=O)c2ccccc2N(C)C1c1ccc(F)cc1 (stereo unspecified)	nt	i	i	i	i	i
CCCCOc1ccc(N2CC(C(=O)NCCc3ccc(OC)c(OC)c3)CC2=O)cc1 (stereo unspecified)	i	i	i	i	i	-82
O=C(Nc1ccc(N2CCCC2)c(Cl)c1)c1cccs1	i	i	82	i	i	i
CCOc1ccc(C2C=C(c3ccc(F)cc3)Nc3ncnn32)cc1 (stereo unspecified)	63	i	i	i	i	i
O=C(N/N=C/c1ccco1)c1[nH]ncc1Br	nt	i	nt	7.1	i	nt
Cc1ccc2c(c1)N=C(c1ccc(F)cc1)CO2	i	i	nt	i	i	nt
NC(=O)c1ccsc1NC(=O)COC(=O)c1nc(Cl)ccc1Cl	i	nt	i	i	i	i
Cc1cccc2sc(NNC(=O)c3cc(=O)c4ccccc4o3)nc12	67	i	i	i	i	i
C=CS(=O)(=O)c1ccc(Oc2ccc(S(=O)(=O)C=C)cc2)cc1	i	i	i	i	i	-92.9
Cc1ccc(-n2nnnc2SCC(=O)c2c(N)n(C3CC3)c(=O)[nH]c2=O)c(C)c1	i	nt	nt	i	i	nt
COc1ccccc1-c1noc(-c2ccccc2C(=O)NCc2ccco2)n1	49.5	i	i	i	i	i
O=C1CC(Cc2ccccc2)C(=O)N1Cc1ccco1 (stereo unspecified)	i	i	i	i	i	i
CC(=O)c1sc(NC(=O)c2ccc(C)c(C)c2)nc1C	i	i	53.1	6.2	i	i
Cc1ccc(CC2CC(=O)N(Cc3ccco3)C2=O)cc1 (stereo unspecified)	i	i	73	i	i	i
O=C(CCN1CCCCO1)N1CCCC(N2CCN(c3ccc(F)cc3)CC2)C1 (stereo unspecified)	i	i	i	i	i	i
O=C(O)C1CCC(Cn2c(SCc3cc(=O)n4ccccc4n3)nc3ccsc3c2=O)CC1 (stereo unspecified)	i	i	i	5.0	i	i
Cc1ccc(C)c(NC(=O)CN(C)C(=O)c2ccc(S(=O)(=O)N3CCCCCC3)cc2)c1	i	nt	nt	i	i	nt
Cn1c(N)c(C(=O)CN2CCN(S(=O)(=O)c3ccccc3C#N)CC2)c(=O)n(C)c1=O	nt	nt	nt	i	i	nt
O=C(N/N=C/c1cccc(OC2CSC2)c1)c1ccccc1O	i	i	i	i	i	i
Cc1ccc(C(=O)C(OC(=O)CCC(=O)Nc2cccc(C)c2)c2ccccc2)cc1 (stereo unspecified)	i	i	i	4.7	i	i
CCOC(=O)c1[nH]c2ccccc2c1N=CN(C)C	i	i	i	i	i	i
Cc1c(C(=O)N(Cc2ccco2)Cc2cccs2)oc2ccccc12	i	nt	nt	5.5	i	nt
SMILES	AHR activator	HSP90 inh	HSF-1 act	DAX1 inh	FXN GAA850 act	HSF1 inhib
CSc1ccc(-c2sc(Nc3ccccc3)n[n+]2-c2ccccc2)cc1	65	i	i	i	i	i
CC(=O)n1cc(N(C(=O)CCl)c2ccc(Cl)cc2)c2ccccc21	i	i	i	nt	i	-84
CNCc1ccccc1OCC(=O)Nc1ccccc1OC	69	i	i	i	i	i
COc1cc([N+](=O)[O-])ccc1NC(=O)C[n+]1cccc(C)c1	i	i	i	i	i	i
O=[N+]([O-])c1ccc(S(=O)(=O)NCCS(=O)(=O)N2CCN(c3ccccc3)CC2)cc1	i	i	i	i	i	i
COCc1cc(CN2CCCC(C(=O)Nc3cccc(-n4cnnn4)c3)C2)ccc1OC (stereo unspecified)	i	i	i	i	i	i
Cc1ccc(Nc2nc(-c3sc(C)nc3C)cs2)cc1	61.5	i	i	i	i	i
NC(c1ccccc1)c1ccncc1 (stereo unspecified)	i	i	i	i	i	i
COC(=O)Nc1nnc(-c2ccccc2Cl)s1	55	i	i	i	i	i
COc1ccc(N/C(N)=N/c2nc(CSc3nnc(C)s3)cc(=O)[nH]2)cc1	i	i	i	i	i	i
Cc1cccc(OCC(=O)OCC(=O)Nc2sccc2C(N)=O)c1	i	nt	nt	i	i	nt
O=C1c2ccccc2CC1Sc1nnc(-c2ccncc2)o1 (stereo unspecified)	63	i	i	i	i	i
COc1ccc(OC)c(NC(=O)c2cccc3c2C(=O)N(C2CCCCC2)C3)c1	i	i	i	i	i	i
COCCC1CCCCN1C(=O)c1cccc(OC2CCN(C3CCCC3)CC2)c1 (stereo unspecified)	i	i	i	i	i	i
NS(=O)(=O)c1ccc(CNC(=O)C(c2ccccc2)c2ccccc2)cc1	i	i	i	i	i	i
Nc1ccc(C23CC4CC(CC(O)(C4)C2)C3)cc1	i	i	i	i	i	-78.0
Oc1ccc(N=C/C=C/c2cccc(Br)c2)cc1-c1nc2ccccc2s1	i	i	i	i	13.7	i
O/C(=C\c1nc2ccccc2[nH]1)c1cccs1	i	i	59.5	i	i	i
COC(=O)c1ccccc1S(=O)(=O)N1CCC(C(=O)NCC2CCCO2)CC1 (stereo unspecified)	i	nt	i	4.3	i	i
CC1(C(=O)NCc2cccs2)CCN1C(=O)Cc1cccc2ccccc12 (stereo unspecified)	nt	nt	nt	nt	i	nt
CC(=O)N(C1=C(O)c2ccccc2C(=O)C1=O)C1CCCCC1	i	i	i	i	i	i
C/C(=N\NC(=S)NC(C)C)c1cccc([N+](=O)[O-])c1	i	i	i	i	i	i
Cn1nc(C(=O)Nc2ccc(S(=O)(=O)Nc3ncccn3)cc2)ccc1=O	i	i	i	5.1	i	i
O=S1(=O)CCN(C2CCCCCC2)CC1	nt	nt	nt	i	i	nt
O=C(Sc1cccc2cccnc12)c1ccccc1Br	i	i	207.4	i	i	i
Cc1nn(C)cc1/C=C/C(=O)c1ccccc1	i	i	i	i	i	i
Cc1cccn2c(=O)c3cc(C(=O)NCCc4ccccc4)c(=N)n(Cc4ccco4)c3nc12	i	i	i	i	i	i
CCOC(=O)c1nnn(CC(=O)N2N=C(c3ccccc3)CC2c2ccccc2)c1C(=O)OCC (stereo unspecified)	i	i	i	5.1	i	i
COCCCC/C(=N\OCCN)c1ccc(C(F)(F)F)cc1	i	i	i	i	i	-81!
Clc1cccc(N/N=C(\Cc2nc3ccccc3[nH]2)c2ccccc2)c1	64	i	70	i	i	i
